Test results reported in PubChem BioAssay (NCI).
Where “and” joins values, the source holds several entries; their conditions need not be identical. Identical values can stand only once. Compounds without any hit were thinned out: in the full panel of roughly 79,000, 15% have a hit. Some structures have more than one record in an assay (separate samples or runs), and their calls can disagree. Calls of active or inactive are those of the source. Rule as the data show it: active = growth inhibition above about 70%; inactive = the rest.

assay: NCI Yeast Anticancer Drug Screen. Data for the sgs1 mgt1 strain (AID 161);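 also: 0% = growth of cultures given vehicle only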; conditions: S. cerevisiae sgs1 mgt1 strain, at 50.0 µM, stronger effect = higher value
Procedure, shortened: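 Genetically altered yeast, compound exposure, growth inhibition relative to vehicle.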

Which growth inhibition does the source give for `C1CC[N-]CC1.CC(=N\O)/C(C)=N/O.CC(=N\O)/C(C)=N/O.[CH2-]c1ccccc1.[Co+2]` here?
The growth inhibition was -13.4% (inactive).

For `C[Si](C)(C)C#CC#C[Si](C)(C)C.[Ni].[Ni].[Ni].[Ni].[c-]1[c-][c-][cH-][c-]1.[c-]1[c-][c-][cH-][c-]1.[c-]1[c-][c-][cH-][c-]1.[c-]1[c-][c-][cH-][c-]1`, which growth inhibition is on record?
The growth inhibition was -5.05% (inactive).

With `CC(NC1=NCCO1)c1ccccc1Cl` (stereo not given) as the molecule, how does the growth inhibition read?
Its growth inhibition is 5.45% (inactive).

With `O=C(CN1CCCCC1)c1ccc(Br)cc1` as the molecule, how does the growth inhibition read?
The growth inhibition was 9.4% (inactive).

Which growth inhibition does the source give for `COC(=O)C1=C(N2CCCC2)C2c3ccccc3SC12C(=O)OC` (stereo not given) here?
The growth inhibition was -0.25% (inactive).

Which growth inhibition does the source give for `CC(=O)O[C@H]1CCC2[C@@H]3CC[C@]4(C)CC(=O)C=C[C@]4(C)C3CC[C@@]21C` (stereo not given in full) here?
The growth inhibition was 88% (active).

With `Nc1cc(C(=O)O)ccc1O.[Cl][Sn][Cl]` as the molecule, how does the growth inhibition read?
The growth inhibition was -6.4% (inactive).

For `Cc1ccc(NC2=NCCS2)cc1Cl`, which growth inhibition is on record?
Its growth inhibition is 12.1% (inactive).

Which growth inhibition does the source give for `[N-]=[N+]=C1CNC(=O)NC1=O` here?
Its growth inhibition is -10.6% (inactive).

With `CN(C)C(=O)C1(c2ccccc2)CCNCC1` as the molecule, how does the growth inhibition read?
The growth inhibition was 3.25% (inactive).

With `CC(=O)[O][Pb]([CH3])([CH3])[CH3]` as the molecule, how does the growth inhibition read?
Its growth inhibition is -12.4% (inactive).

With `CN(Cc1cnc2nc(N)nc(N)c2n1)c1ccc(C(=O)NC(CCC(=O)NCC(P(=O)(O)O)P(=O)(O)O)C(=O)O)cc1` (stereo not given) as the molecule, how does the growth inhibition read?
The growth inhibition was -28.9% (inactive).

Which growth inhibition does the source give for `O=C1NC(=O)C(CC(C(=O)C(=O)Nc2ccccc2Cl)C(=O)c2ccc3ccccc3c2)C(=O)N1` (stereo not given) here?
Its growth inhibition is -6.3% (inactive).

For `O=C1CCCC2C3CC(CN12)C1CCCCN1C3` (stereo not given), which growth inhibition is on record?
The growth inhibition was -3.4% (inactive) and 6.75% (inactive).

Which growth inhibition does the source give for `CCCCCCCCCCNP(=S)(NCCCCCCCCCC)c1ccccc1` here?
The growth inhibition was 27.9% (inactive).

For `CC(C)(C)c1cc(O)ccc1O`, which growth inhibition is on record?
The growth inhibition was -29.1% (inactive).

Which growth inhibition does the source give for `Cc1ccc(S(=O)(=O)F)cc1` here?
The growth inhibition was 2.1% (inactive).

For `CC(O)C[As](=O)(O)c1ccccc1Cl` (stereo not given), which growth inhibition is on record?
The growth inhibition was -17.3% (inactive).

Which growth inhibition does the source give for `CN1CCCC2(CCCc3ccccc32)C1` (stereo not given) here?
Its growth inhibition is -25.9% (inactive).

For `SCc1c(Cl)c(Cl)c(Cl)c(Cl)c1Cl.[Hg]`, which growth inhibition is on record?
The growth inhibition was -15.5% (inactive).

Which growth inhibition does the source give for `CC[C@@]1(O)C(=O)OCc2c1cc1n(c2=O)Cc2c-1nc1ccccc1c2C=Nc1ccc(N[C@@H]2c3cc4c(cc3[C@@H](c3cc(OC)c(O)c(OC)c3)[C@H]3C(=O)OC[C@@H]32)OCO4)cc1` here?
Its growth inhibition is 69.9% (inactive) and 80.4% (active).

For `CCC1CN2CCC3(C(=O)Nc4ccccc43)C2CC1/C(=C/OC)C(=O)OC` (stereo not given), which growth inhibition is on record?
Its growth inhibition is 7.85% (inactive).

With `N#CC1(c2ccccc2)CCCC1` as the molecule, how does the growth inhibition read?
Its growth inhibition is -4.7% (inactive).

With `CCCCCCCCCCCCCCC(O)C1CCC(C(O)CCC(O)CCCCCC(O)CC2=CC(C)OC2=O)O1` (stereo not given) as the molecule, how does the growth inhibition read?
Its growth inhibition is -17.6% (inactive).

Which growth inhibition does the source give for `O=C1C=C2c3ccccc3CC(C(=O)O)C2CC1` (stereo not given) here?
Its growth inhibition is -3.45% (inactive).

With `CCOP(=S)(OCC)N(C)C(=O)Oc1cccc(C(C)C)c1` as the molecule, how does the growth inhibition read?
The growth inhibition was 8.95% (inactive).

Which growth inhibition does the source give for `CCOC(OCC)c1ccccc1` here?
Its growth inhibition is -4.95% (inactive).

Which growth inhibition does the source give for `CN1CCC2(CC1)c1ccccc1-c1ccccc12` here?
The growth inhibition was -2.6% (inactive).

With `COc1ccc2c(c1)-c1c(ccc(OC)c1OC(=O)C(=O)c1ccccc1)CC(Cl)N(C)CC2.[O]=[Cr](=[O])([OH])[OH]` (stereo not given) as the molecule, how does the growth inhibition read?
The growth inhibition was -19.5% (inactive).

Which growth inhibition does the source give for `NC(Cc1ccc(N(CCCl)Cc2ccccc2)cc1)C(=O)O` (stereo not given) here?
Its growth inhibition is 2% (inactive).

For `NC(=O)C(F)(F)Cl`, which growth inhibition is on record?
Its growth inhibition is -20.4% (inactive).

For `COP(=O)(NC(=O)OC(C)C)OC`, which growth inhibition is on record?
Its growth inhibition is -9.8% (inactive).

For `c1ccc(C[P+]2(c3ccccc3)CCCCC2)cc1`, which growth inhibition is on record?
Its growth inhibition is -0.55% (inactive).

Which growth inhibition does the source give for `CCS(=O)(=O)CCN1C(=O)CN=C(c2ccccc2F)c2cc(Cl)ccc21` here?
Its growth inhibition is 20.8% (inactive).

For `N/C(=N\N=C\c1ccccc1O)N[N+](=O)[O-]`, which growth inhibition is on record?
The growth inhibition was -14.8% (inactive).

Which growth inhibition does the source give for `CCCCCCCCCCOC(=O)CC(C)=O.CCCCCCCCCCOC(=O)CC(C)=O.[Ni+2]` here?
Its growth inhibition is -26.4% (inactive).

With `CCOP(=O)(CCC[N+](=O)[O-])OCC` as the molecule, how does the growth inhibition read?
Its growth inhibition is -18.7% (inactive).

With `COc1ccc2nc3cc(Cl)ccc3c(NCCCSCCCl)c2n1` as the molecule, how does the growth inhibition read?
The growth inhibition was 94.3% (active).

With `CN(C)CCC(C)(C#N)c1ccccc1` (stereo not given) as the molecule, how does the growth inhibition read?
Its growth inhibition is -4.8% (inactive).

For `CC1CC2OC(=O)C(CN3CC3)C2CC2(C)C(O)CC(O)C12` (stereo not given), which growth inhibition is on record?
Its growth inhibition is 32.5% (inactive).

assay: NCI Yeast Anticancer Drug Screen. Data for the cln2 rad14 strain (AID 165);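 also: 0% = growth equal to vehicle treated cultures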; conditions: S. cerevisiae cln2 rad14 strain, at 50.0 µM, stronger effect = higher value
Procedure, shortened: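 Compounds are applied to the cln2 rad14 yeast strain, and growth is then compared with that of vehicle-treated cultures to give inhibition.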

Which growth inhibition does the source give for `C1CC[N-]CC1.CC(=N\O)/C(C)=N/O.CC(=N\O)/C(C)=N/O.[CH2-]c1ccccc1.[Co+2]` here?
Its growth inhibition is -36% (inactive).

Which growth inhibition does the source give for `C[Si](C)(C)C#CC#C[Si](C)(C)C.[Ni].[Ni].[Ni].[Ni].[c-]1[c-][c-][cH-][c-]1.[c-]1[c-][c-][cH-][c-]1.[c-]1[c-][c-][cH-][c-]1.[c-]1[c-][c-][cH-][c-]1` here?
Its growth inhibition is 9.2% (inactive).

With `CC(NC1=NCCO1)c1ccccc1Cl` (stereo not given) as the molecule, how does the growth inhibition read?
The growth inhibition was -27.9% (inactive).

Which growth inhibition does the source give for `O=C(CN1CCCCC1)c1ccc(Br)cc1` here?
The growth inhibition was -20.9% (inactive).

For `COC(=O)C1=C(N2CCCC2)C2c3ccccc3SC12C(=O)OC` (stereo not given), which growth inhibition is on record?
Its growth inhibition is 0.7% (inactive).

Which growth inhibition does the source give for `CC(=O)O[C@H]1CCC2[C@@H]3CC[C@]4(C)CC(=O)C=C[C@]4(C)C3CC[C@@]21C` (stereo not given in full) here?
The growth inhibition was 85.1% (active).

For `Nc1cc(C(=O)O)ccc1O.[Cl][Sn][Cl]`, which growth inhibition is on record?
The growth inhibition was -45.8% (inactive).

For `Cc1ccc(NC2=NCCS2)cc1Cl`, which growth inhibition is on record?
Its growth inhibition is 10.8% (inactive).

For `[N-]=[N+]=C1CNC(=O)NC1=O`, which growth inhibition is on record?
The growth inhibition was 0.05% (inactive).

With `CN(C)C(=O)C1(c2ccccc2)CCNCC1` as the molecule, how does the growth inhibition read?
Its growth inhibition is 1% (inactive).

Which growth inhibition does the source give for `CC(=O)[O][Pb]([CH3])([CH3])[CH3]` here?
Its growth inhibition is 6.7% (inactive).

Which growth inhibition does the source give for `CN(Cc1cnc2nc(N)nc(N)c2n1)c1ccc(C(=O)NC(CCC(=O)NCC(P(=O)(O)O)P(=O)(O)O)C(=O)O)cc1` (stereo not given) here?
Its growth inhibition is -28.1% (inactive).

For `O=C1NC(=O)C(CC(C(=O)C(=O)Nc2ccccc2Cl)C(=O)c2ccc3ccccc3c2)C(=O)N1` (stereo not given), which growth inhibition is on record?
The growth inhibition was -32.8% (inactive).

With `O=C1CCCC2C3CC(CN12)C1CCCCN1C3` (stereo not given) as the molecule, how does the growth inhibition read?
Its growth inhibition is 9.05% (inactive) and 21.3% (inactive).

With `CCCCCCCCCCNP(=S)(NCCCCCCCCCC)c1ccccc1` as the molecule, how does the growth inhibition read?
The growth inhibition was -19.8% (inactive).

Which growth inhibition does the source give for `CC(C)(C)c1cc(O)ccc1O` here?
Its growth inhibition is -0.25% (inactive).

For `Cc1ccc(S(=O)(=O)F)cc1`, which growth inhibition is on record?
Its growth inhibition is -14.7% (inactive).

Which growth inhibition does the source give for `CC(O)C[As](=O)(O)c1ccccc1Cl` (stereo not given) here?
The growth inhibition was -2.55% (inactive).

With `CN1CCCC2(CCCc3ccccc32)C1` (stereo not given) as the molecule, how does the growth inhibition read?
The growth inhibition was 15.3% (inactive).

Which growth inhibition does the source give for `SCc1c(Cl)c(Cl)c(Cl)c(Cl)c1Cl.[Hg]` here?
The growth inhibition was -64.8% (inactive).

Which growth inhibition does the source give for `CC[C@@]1(O)C(=O)OCc2c1cc1n(c2=O)Cc2c-1nc1ccccc1c2C=Nc1ccc(N[C@@H]2c3cc4c(cc3[C@@H](c3cc(OC)c(O)c(OC)c3)[C@H]3C(=O)OC[C@@H]32)OCO4)cc1` here?
Its growth inhibition is 54% (inactive) and 77.9% (active).

For `CCC1CN2CCC3(C(=O)Nc4ccccc43)C2CC1/C(=C/OC)C(=O)OC` (stereo not given), which growth inhibition is on record?
Its growth inhibition is 2.55% (inactive).

Which growth inhibition does the source give for `N#CC1(c2ccccc2)CCCC1` here?
The growth inhibition was 11.6% (inactive).

For `CCCCCCCCCCCCCCC(O)C1CCC(C(O)CCC(O)CCCCCC(O)CC2=CC(C)OC2=O)O1` (stereo not given), which growth inhibition is on record?
Its growth inhibition is 39.8% (inactive).

With `O=C1C=C2c3ccccc3CC(C(=O)O)C2CC1` (stereo not given) as the molecule, how does the growth inhibition read?
Its growth inhibition is -22.9% (inactive).

For `CCOP(=S)(OCC)N(C)C(=O)Oc1cccc(C(C)C)c1`, which growth inhibition is on record?
The growth inhibition was -6.1% (inactive).

With `CCOC(OCC)c1ccccc1` as the molecule, how does the growth inhibition read?
Its growth inhibition is -11.9% (inactive).

For `CN1CCC2(CC1)c1ccccc1-c1ccccc12`, which growth inhibition is on record?
The growth inhibition was -25% (inactive).

Which growth inhibition does the source give for `COc1ccc2c(c1)-c1c(ccc(OC)c1OC(=O)C(=O)c1ccccc1)CC(Cl)N(C)CC2.[O]=[Cr](=[O])([OH])[OH]` (stereo not given) here?
The growth inhibition was -17% (inactive).

Which growth inhibition does the source give for `NC(Cc1ccc(N(CCCl)Cc2ccccc2)cc1)C(=O)O` (stereo not given) here?
Its growth inhibition is -3.85% (inactive).

For `NC(=O)C(F)(F)Cl`, which growth inhibition is on record?
The growth inhibition was 12.3% (inactive).

Which growth inhibition does the source give for `COP(=O)(NC(=O)OC(C)C)OC` here?
Its growth inhibition is 5.2% (inactive).

Which growth inhibition does the source give for `c1ccc(C[P+]2(c3ccccc3)CCCCC2)cc1` here?
Its growth inhibition is -22.6% (inactive).

For `CCS(=O)(=O)CCN1C(=O)CN=C(c2ccccc2F)c2cc(Cl)ccc21`, which growth inhibition is on record?
Its growth inhibition is 12.4% (inactive).

Which growth inhibition does the source give for `N/C(=N\N=C\c1ccccc1O)N[N+](=O)[O-]` here?
The growth inhibition was -108% (inactive).

For `CCCCCCCCCCOC(=O)CC(C)=O.CCCCCCCCCCOC(=O)CC(C)=O.[Ni+2]`, which growth inhibition is on record?
Its growth inhibition is -45.1% (inactive).

With `CCOP(=O)(CCC[N+](=O)[O-])OCC` as the molecule, how does the growth inhibition read?
Its growth inhibition is -15.8% (inactive).

Which growth inhibition does the source give for `COc1ccc2nc3cc(Cl)ccc3c(NCCCSCCCl)c2n1` here?
The growth inhibition was 78.4% (active).

With `CN(C)CCC(C)(C#N)c1ccccc1` (stereo not given) as the molecule, how does the growth inhibition read?
The growth inhibition was -7.05% (inactive).

Which growth inhibition does the source give for `CC1CC2OC(=O)C(CN3CC3)C2CC2(C)C(O)CC(O)C12` (stereo not given) here?
Its growth inhibition is -4.1% (inactive).
